Holding throughout (test): DAPPL (digital affinity profiling via proximity ligation, sequencing); 10 mM Tris-HCl pH 7.5, 50 mM NaCl, 1 mM DTT, 4% glycerol, room temperature, 30 min; GST-TFs on glutathione beads, 16-mer random dsDNA library, 0.1% formaldehyde crosslink after washing; high values mean tight binding
One test concerns the target T1, FEV (Homo sapiens, UniProt Q99581 1-238).
T1 sequence: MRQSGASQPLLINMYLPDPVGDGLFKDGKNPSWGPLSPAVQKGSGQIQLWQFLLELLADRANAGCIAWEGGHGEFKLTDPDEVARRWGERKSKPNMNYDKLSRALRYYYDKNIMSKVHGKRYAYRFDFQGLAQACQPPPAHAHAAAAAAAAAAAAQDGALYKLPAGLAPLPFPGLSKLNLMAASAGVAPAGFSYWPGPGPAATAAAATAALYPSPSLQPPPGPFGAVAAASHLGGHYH
Conditions: protein: recombinant; tags: N-terminal GST; dsDNA, one strand shown. Put shortly:
(§1)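 Pools were built from human transcription factors expressed in yeast as GST fusions, captured on glutathione beads and DNA-barcoded, along with a tag-only sample. Incubation with 200 nmole of a 16-mer random double-stranded DNA library lasted 30 min at room temperature in Tris/NaCl/DTT/glycerol buffer, and was followed by washing, 0.1% formaldehyde crosslinking, proximity ligation, PCR amplification and Illumina NextSeq500 sequencing. Binding signal is the quotient of each hexamer's read frequency for a factor and its frequency for the tag-only sample.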

Another test has as its target ETV5 (Homo sapiens, UniProt P41161 1-510). The following applies: protein: recombinant; tags: N-terminal GST; dsDNA, one strand shown. Put shortly: as §1
Another test deals with HSF1 (Homo sapiens, UniProt Q00613 1-529). The following applies: protein: recombinant; tags: N-terminal GST; chain copies: 3; dsDNA, one strand shown. Put shortly:
as §1

In a further test the target is T2, SPIC (Homo sapiens, UniProt Q8N5J4 1-248).
T2 sequence: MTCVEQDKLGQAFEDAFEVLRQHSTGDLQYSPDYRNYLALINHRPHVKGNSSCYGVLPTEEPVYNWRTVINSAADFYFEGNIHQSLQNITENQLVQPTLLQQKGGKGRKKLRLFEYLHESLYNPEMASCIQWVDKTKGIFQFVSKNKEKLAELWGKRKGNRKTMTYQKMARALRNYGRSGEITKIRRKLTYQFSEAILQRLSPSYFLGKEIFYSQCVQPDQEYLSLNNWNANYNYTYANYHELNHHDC
Conditions: protein: recombinant; tags: N-terminal GST; dsDNA, one strand shown. Put shortly: as §1

Another test concerns the target ELF4 (Homo sapiens, UniProt Q99607 1-663). The following applies: protein: recombinant; tags: N-terminal GST; dsDNA, one strand shown. Put shortly: as §1
In another test the target is T3, ELK4 (Homo sapiens, UniProt P28324-2 1-405).
T3 sequence: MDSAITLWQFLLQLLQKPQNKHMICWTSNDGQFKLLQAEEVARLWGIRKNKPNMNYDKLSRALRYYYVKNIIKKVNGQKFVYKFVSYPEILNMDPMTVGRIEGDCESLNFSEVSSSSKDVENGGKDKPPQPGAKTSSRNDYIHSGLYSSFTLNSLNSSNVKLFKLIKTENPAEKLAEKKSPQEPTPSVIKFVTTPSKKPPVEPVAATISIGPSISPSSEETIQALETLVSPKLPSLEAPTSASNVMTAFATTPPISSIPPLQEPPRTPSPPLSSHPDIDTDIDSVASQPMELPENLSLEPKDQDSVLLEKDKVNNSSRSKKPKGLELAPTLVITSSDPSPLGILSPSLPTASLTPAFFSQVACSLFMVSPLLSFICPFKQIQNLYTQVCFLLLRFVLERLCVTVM
Conditions: protein: recombinant; tags: N-terminal GST; dsDNA, one strand shown. Put shortly: as §1

Another test deals with T4, ETV2 (Homo sapiens, UniProt O00321 1-342).
T4 sequence: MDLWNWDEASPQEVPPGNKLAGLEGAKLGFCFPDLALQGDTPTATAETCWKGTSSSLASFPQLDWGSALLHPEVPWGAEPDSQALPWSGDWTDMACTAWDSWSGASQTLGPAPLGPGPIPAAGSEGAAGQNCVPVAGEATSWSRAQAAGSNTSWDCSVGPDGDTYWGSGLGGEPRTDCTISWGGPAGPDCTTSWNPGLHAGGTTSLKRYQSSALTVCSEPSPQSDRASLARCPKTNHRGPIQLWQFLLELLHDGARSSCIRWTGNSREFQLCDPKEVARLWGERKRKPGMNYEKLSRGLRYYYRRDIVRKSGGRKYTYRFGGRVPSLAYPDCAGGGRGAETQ
The following applies: protein: recombinant; tags: N-terminal GST; dsDNA, one strand shown. The method, boiled down: as §1

The target of another test is T5, ELF3 (Homo sapiens, UniProt P78545 1-371).
T5 sequence: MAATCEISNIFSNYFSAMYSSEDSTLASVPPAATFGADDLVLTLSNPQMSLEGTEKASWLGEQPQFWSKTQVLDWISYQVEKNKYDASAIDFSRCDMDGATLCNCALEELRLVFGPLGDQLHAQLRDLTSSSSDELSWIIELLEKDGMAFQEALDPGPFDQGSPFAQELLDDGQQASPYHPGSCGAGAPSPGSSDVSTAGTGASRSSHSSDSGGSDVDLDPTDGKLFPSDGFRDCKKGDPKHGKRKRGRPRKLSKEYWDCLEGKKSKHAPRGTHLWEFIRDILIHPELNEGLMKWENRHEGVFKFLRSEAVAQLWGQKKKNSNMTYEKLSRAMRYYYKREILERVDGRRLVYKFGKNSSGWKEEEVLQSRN
Conditions: protein: recombinant; tags: N-terminal GST; dsDNA, one strand shown. The method, boiled down: as §1

Another test concerns the target CRX (Homo sapiens, UniProt O43186 1-299). Conditions: protein: recombinant; tags: N-terminal GST; dsDNA, one strand shown. The method, boiled down: as §1
The next test addresses ETV1 (Homo sapiens, UniProt P50549 1-477). Conditions: protein: recombinant; tags: N-terminal GST; dsDNA, one strand shown. The method, boiled down: as §1
In the next test the target is T6, ERF (Homo sapiens, UniProt P50548 1-548).
T6 sequence: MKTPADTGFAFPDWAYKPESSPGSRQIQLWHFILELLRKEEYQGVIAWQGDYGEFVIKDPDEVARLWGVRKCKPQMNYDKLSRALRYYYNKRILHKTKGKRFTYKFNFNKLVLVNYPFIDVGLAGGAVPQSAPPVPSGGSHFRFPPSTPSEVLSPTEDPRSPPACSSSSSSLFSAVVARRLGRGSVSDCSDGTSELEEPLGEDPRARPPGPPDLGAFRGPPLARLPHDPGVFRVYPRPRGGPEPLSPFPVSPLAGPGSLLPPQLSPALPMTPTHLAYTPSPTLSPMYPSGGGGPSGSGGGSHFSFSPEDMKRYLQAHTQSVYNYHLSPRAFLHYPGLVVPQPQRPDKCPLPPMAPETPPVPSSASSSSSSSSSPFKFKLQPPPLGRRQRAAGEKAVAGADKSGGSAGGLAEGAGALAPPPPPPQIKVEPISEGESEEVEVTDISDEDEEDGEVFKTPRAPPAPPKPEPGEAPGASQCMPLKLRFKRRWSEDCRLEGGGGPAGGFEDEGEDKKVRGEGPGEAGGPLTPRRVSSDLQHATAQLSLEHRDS
The following applies: protein: recombinant; tags: N-terminal GST; dsDNA, one strand shown. Put shortly: as §1

The target in a further test is T7, ETV3L (Homo sapiens, UniProt Q6ZN32 1-361).
T7 sequence: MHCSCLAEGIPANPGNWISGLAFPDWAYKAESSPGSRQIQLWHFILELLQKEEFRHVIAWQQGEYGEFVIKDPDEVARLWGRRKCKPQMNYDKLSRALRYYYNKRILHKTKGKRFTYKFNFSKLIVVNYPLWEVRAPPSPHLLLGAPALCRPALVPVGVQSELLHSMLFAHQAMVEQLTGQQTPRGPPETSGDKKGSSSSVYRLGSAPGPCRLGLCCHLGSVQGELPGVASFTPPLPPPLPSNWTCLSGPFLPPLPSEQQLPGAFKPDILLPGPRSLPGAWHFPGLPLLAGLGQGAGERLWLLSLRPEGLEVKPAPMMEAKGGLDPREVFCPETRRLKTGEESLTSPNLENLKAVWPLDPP
The following applies: protein: recombinant; tags: N-terminal GST; dsDNA, one strand shown. The method, boiled down: as §1

The next test concerns the target T8, ETS2 (Homo sapiens, UniProt P15036 1-469).
T8 sequence: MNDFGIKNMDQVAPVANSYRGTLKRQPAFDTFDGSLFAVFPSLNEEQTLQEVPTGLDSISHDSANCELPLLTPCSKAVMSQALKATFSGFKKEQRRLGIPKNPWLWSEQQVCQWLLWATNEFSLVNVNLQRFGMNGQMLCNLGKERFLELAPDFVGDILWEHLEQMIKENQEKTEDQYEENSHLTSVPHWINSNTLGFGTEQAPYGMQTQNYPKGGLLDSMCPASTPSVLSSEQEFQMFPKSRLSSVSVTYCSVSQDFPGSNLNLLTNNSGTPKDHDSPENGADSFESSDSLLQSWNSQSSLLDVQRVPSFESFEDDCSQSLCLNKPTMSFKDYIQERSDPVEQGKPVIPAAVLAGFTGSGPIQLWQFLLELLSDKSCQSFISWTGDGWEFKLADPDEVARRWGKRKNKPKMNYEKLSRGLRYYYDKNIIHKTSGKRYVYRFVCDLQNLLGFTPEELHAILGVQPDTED
Conditions: protein: recombinant; tags: N-terminal GST; dsDNA, one strand shown. The method, boiled down: as §1

The target of a further test is T9, SPDEF (Homo sapiens, UniProt O95238 1-335).
T9 sequence: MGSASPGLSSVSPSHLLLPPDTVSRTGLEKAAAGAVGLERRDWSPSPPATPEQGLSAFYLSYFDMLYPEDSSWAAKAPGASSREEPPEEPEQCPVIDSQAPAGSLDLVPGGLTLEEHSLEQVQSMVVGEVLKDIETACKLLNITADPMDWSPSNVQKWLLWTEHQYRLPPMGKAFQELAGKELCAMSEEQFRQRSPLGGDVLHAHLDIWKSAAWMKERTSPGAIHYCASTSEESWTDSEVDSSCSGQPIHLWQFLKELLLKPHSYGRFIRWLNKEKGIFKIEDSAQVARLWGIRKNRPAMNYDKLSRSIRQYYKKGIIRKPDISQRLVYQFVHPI
Conditions: protein: recombinant; tags: N-terminal GST; dsDNA, one strand shown. The method, boiled down: as §1

A further test addresses T10, ETV7 (Homo sapiens, UniProt Q9Y603 1-341).
T10 sequence: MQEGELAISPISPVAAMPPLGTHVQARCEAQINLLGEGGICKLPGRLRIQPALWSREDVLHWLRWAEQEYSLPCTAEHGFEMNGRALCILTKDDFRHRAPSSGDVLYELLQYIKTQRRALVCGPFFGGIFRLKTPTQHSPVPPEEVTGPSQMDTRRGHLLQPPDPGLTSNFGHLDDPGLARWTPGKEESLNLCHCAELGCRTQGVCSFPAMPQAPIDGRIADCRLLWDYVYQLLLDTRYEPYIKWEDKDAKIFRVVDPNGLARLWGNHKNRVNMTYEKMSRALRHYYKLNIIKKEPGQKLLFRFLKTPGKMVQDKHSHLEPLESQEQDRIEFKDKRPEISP
The following applies: protein: recombinant; tags: N-terminal GST; dsDNA, one strand shown. The method, boiled down:
as §1

The target in the next test is T11, ELF5 (Homo sapiens, UniProt Q9UKW6-2 1-255).
T11 sequence: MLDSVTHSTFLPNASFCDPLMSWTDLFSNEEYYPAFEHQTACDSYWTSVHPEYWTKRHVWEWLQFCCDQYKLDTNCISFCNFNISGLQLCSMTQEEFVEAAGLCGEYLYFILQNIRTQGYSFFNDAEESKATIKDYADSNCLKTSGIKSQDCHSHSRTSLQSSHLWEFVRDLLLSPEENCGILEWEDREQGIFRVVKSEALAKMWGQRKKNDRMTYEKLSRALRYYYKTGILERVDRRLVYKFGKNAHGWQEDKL
The following applies: protein: recombinant; tags: N-terminal GST; dsDNA, one strand shown. Put shortly:
as §1

The target in the next test is T12, ETV3 (Homo sapiens, UniProt P41162-2 1-143).
T12 sequence: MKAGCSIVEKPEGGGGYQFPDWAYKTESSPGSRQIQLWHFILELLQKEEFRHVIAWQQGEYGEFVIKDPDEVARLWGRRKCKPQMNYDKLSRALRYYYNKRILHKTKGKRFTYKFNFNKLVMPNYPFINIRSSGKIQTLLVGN
The following applies: protein: recombinant; tags: N-terminal GST; dsDNA, one strand shown. Put shortly:
as §1

The target of the next test is ETV6 (Homo sapiens, UniProt P41212 1-452). The following applies: protein: recombinant; tags: N-terminal GST; dsDNA, one strand shown. Put shortly: as §1

This note sets out measurements from paper PMC7862700, “An all-to-all approach to the identification of sequence-specific readers for epigenetic DNA modifications on cytosine”.

Sequence of ETV1 (P50549 whole entry): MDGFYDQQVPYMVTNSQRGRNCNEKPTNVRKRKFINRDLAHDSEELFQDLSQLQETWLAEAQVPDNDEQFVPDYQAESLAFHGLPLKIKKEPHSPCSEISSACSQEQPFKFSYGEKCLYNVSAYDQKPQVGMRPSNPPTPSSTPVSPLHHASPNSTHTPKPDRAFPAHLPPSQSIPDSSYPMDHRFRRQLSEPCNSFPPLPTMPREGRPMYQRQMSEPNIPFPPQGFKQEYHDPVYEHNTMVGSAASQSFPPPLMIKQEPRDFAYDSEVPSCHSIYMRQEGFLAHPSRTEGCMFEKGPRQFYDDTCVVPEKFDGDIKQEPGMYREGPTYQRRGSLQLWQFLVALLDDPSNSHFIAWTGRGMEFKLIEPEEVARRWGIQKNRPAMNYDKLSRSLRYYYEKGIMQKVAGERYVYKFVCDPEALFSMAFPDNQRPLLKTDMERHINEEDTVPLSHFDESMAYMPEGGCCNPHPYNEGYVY
Sequence of ELF4 (Q99607 whole entry): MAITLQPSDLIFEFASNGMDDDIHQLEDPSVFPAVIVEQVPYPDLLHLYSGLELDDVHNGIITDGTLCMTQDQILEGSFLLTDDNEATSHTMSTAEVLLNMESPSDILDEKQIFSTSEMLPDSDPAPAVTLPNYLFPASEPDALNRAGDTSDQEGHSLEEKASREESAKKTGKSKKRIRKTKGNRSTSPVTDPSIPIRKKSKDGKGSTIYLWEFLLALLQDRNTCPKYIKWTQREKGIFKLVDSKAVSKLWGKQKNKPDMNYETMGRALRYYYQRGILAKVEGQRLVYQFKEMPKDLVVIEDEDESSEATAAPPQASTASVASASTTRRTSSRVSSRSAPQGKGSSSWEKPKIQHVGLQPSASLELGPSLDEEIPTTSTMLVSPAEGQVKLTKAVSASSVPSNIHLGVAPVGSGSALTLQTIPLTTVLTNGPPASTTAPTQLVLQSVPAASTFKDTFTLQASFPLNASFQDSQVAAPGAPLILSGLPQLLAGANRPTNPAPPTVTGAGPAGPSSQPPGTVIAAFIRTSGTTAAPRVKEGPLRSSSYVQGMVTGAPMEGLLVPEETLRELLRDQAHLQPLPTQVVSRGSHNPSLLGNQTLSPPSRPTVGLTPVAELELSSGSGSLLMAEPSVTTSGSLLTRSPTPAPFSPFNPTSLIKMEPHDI
Sequence of ETV5 (P41161 whole entry): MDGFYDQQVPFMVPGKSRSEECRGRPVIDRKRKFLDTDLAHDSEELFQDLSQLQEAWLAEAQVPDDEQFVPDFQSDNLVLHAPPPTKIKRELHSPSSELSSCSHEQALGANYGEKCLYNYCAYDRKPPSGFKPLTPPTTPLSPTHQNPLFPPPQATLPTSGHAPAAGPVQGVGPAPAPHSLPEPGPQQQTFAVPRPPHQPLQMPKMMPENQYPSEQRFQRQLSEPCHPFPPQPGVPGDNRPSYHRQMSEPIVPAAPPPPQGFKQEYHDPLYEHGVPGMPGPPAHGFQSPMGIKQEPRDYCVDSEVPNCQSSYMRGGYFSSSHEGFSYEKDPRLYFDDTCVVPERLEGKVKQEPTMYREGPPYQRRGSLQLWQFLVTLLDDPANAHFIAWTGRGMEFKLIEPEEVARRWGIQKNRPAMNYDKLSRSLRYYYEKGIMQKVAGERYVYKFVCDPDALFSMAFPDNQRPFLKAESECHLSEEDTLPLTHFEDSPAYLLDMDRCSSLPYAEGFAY
Sequence of CRX (O43186 whole entry): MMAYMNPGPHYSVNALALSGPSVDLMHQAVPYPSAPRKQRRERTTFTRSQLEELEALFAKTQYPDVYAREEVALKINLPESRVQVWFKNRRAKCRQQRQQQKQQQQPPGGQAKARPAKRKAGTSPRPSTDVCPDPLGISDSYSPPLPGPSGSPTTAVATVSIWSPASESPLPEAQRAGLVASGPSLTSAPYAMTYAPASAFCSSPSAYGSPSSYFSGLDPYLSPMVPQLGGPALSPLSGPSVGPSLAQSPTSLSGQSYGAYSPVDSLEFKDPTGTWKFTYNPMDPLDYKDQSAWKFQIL
Sequence of HSF1 (Q00613 whole entry): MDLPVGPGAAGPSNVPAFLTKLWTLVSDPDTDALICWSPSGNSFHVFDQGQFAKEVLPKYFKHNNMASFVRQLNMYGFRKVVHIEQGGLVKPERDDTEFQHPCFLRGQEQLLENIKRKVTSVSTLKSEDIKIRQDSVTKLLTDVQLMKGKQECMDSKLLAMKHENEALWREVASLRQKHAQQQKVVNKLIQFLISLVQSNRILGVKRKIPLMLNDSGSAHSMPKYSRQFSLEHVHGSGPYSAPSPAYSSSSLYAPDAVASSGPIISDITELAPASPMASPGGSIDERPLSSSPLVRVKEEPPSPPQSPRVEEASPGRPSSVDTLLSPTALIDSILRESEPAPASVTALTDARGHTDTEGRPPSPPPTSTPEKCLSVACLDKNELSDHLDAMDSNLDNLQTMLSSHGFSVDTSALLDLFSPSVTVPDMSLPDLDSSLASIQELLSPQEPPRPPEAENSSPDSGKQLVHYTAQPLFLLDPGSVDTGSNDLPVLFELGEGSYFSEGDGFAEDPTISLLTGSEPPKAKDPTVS
Sequence of ETV6 (P41212 whole entry): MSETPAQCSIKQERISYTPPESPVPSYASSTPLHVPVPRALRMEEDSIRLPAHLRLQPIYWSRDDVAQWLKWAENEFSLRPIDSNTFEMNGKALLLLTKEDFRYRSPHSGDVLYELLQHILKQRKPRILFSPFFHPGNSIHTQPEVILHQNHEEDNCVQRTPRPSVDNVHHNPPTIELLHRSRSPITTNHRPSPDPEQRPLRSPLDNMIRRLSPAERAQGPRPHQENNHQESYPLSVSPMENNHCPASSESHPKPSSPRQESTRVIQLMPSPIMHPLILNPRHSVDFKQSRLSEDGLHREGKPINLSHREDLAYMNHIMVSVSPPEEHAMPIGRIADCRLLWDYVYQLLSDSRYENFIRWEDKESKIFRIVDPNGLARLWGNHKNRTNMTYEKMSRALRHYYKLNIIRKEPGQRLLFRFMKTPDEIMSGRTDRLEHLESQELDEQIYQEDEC

On to TATGAC, for which the binding signal was 1.25 fold enrichment (6-mer frequency, TF over GST control) with FEV; 1.33 fold enrichment (6-mer frequency, TF over GST control) with ETV5; 1.18 fold enrichment (6-mer frequency, TF over GST control) with HSF1; 1.28 fold enrichment (6-mer frequency, TF over GST control) in the test with SPIC; 1.32 fold enrichment (6-mer frequency, TF over GST control) with ELF4; 1.45 fold enrichment (6-mer frequency, TF over GST control) in the test with ELK4. Besides, the binding signal is 1.23 fold enrichment (6-mer frequency, TF over GST control) with ETV2; 1.45 fold enrichment (6-mer frequency, TF over GST control) with ELF3; 1.23 fold enrichment (6-mer frequency, TF over GST control) in the test with CRX; 1.26 fold enrichment (6-mer frequency, TF over GST control) with ETV1; 1.39 fold enrichment (6-mer frequency, TF over GST control) with ERF; 1.36 fold enrichment (6-mer frequency, TF over GST control) with ETV3L. Further, the binding signal was 1.31 fold enrichment (6-mer frequency, TF over GST control) with ETS2; 1.33 fold enrichment (6-mer frequency, TF over GST control) with SPDEF; 1.29 fold enrichment (6-mer frequency, TF over GST control) in the test with ETV7; 1.29 fold enrichment (6-mer frequency, TF over GST control) with ELF5; 1.2 fold enrichment (6-mer frequency, TF over GST control) with ETV3; 1.25 fold enrichment (6-mer frequency, TF over GST control) with ETV6.
